Experimental data published in PubChem BioAssay AID588463 (National Center for Advancing Translational Sciences (NCATS), 2011).
Among all 1,200 compounds or so, about 15 (1%) were called active. About 7% were inconclusive and are not listed. Shown is part of a subset that was picked to be rich in actives. A number with no mark means an inactive call. Calls follow the shape of the dose curve; as a rule, active = well fitted activation curve with a large enough effect; inconclusive = small, poorly fitted or top-dose-only effect; inactive = flat fitted curve, though single readings scatter.

Each compound was assayed against Beta-2 adrenergic receptor (Homo sapiens) (UniProt P07550) (assay: qHTS assay of beta-arrestin-biased ligands of beta2-adrenergic receptor: Hit Validation). Conditions: cell-based beta-arrestin recruitment to beta2AR; Potency: activation; series mostly up to 46.1 µM; activation: at the top concentration.
Sequence of Beta-2 adrenergic receptor (Homo sapiens) (P07550 whole entry, looked up): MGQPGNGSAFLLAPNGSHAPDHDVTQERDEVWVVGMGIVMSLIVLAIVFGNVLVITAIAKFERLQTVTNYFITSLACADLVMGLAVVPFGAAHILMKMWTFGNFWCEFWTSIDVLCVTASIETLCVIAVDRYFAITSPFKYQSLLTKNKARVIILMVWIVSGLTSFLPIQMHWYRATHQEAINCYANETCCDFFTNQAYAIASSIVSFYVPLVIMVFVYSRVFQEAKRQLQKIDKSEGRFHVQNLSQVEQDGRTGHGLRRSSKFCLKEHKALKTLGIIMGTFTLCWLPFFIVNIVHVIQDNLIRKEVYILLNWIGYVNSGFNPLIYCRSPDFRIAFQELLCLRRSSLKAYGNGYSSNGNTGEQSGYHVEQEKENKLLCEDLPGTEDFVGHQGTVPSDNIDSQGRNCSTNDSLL
From the text: The concept of biased agonism is an emerging concept of molecular pharmacology which proposes that seven transmembrane receptors (7TMRs) or G protein-coupled receptors (GPCRs), exist in multiple signaling conformations and complexes and that ligands (either agonists or antagonists) can induce signaling biased responses for distinct signal transduction cascades.
Furthermore, accumulating evidence over the last decade has drawn attention to a novel function of beta-arrestins as signal transducers that scaffold various signaling molecules upon activation of 7TMRs. […] This beta-arrestin-biased signaling presumably leads to distinct physiological outcomes from those by G protein activation.
Additionally, the active receptor conformations which […] on this beta-arrestin signaling are likely different from those activating G protein signaling
The goal of this screening project will be to discover and optimize novel beta-arrestin-biased ligands for beta2-AR signaling. A luminescent cell-based assay for beta2-AR-mediated agonism, known as the Tango assay, has been validated in which ligand binding of a recombinant beta2-AR and subsequent recruitment of a recombinant beta-arrestin lead to the release of the transcriptional activator tTA, which upregulates transcription of a tTA-responsive luciferase gene.
NIH Molecular Libraries Probe Production Network [MLPCN]
NIH Chemical Genomics Center [NCGC]
PI: Bryan Roth (UNC) and Bob Lefkowitz (Duke)
NCGC Assay Protocol Summary:
Tango cells were dispensed into white, solid, tissue-culture-treated 1536-well plates at 1500 cells/well in DMEM, containing 1% fetal bovine serum (FBS). Then, 23 nL of compounds or DMSO were delivered to each well using a pin tool. Plates were incubated at 37 degrees C, 5% CO2 for 18 hr. Then 2.5 uL luminescent substrate mix (in-house prepared: 150 mM Tris-Cl, pH 7.6, 3 mM MgCl2, 1% Triton X-100, 5 mM DTT, 0.5 mM CoA, 0.15 mM ATP, 0.44 mM D-luciferin, final concentrations) was added to each well. Plates were then incubated for 15 minutes at room temperature, and subsequently measured on a ViewLux plate reader for luminescent signal using a clear filter with a 10 second exposure and 2x binning. The %Activity was determined from the corrected luminescence values.
Concentration-response curves were fitted to the signals arising from the resulting luminescence. The concentration-effect curves were then classified based on curve quality (r2), response magnitude and degree of measured activity, and compounds were subsequently categorized based on their curve class.
Keywords: biased agonism, beta2-AR, beta-arrestin, GPCR, 7TMR, Tango, luminescence, MLSMR, MLPCN, NIH Roadmap, qHTS, NCGC
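For activation in this document: plate controls were DMSO for no effect and maximal isoproterenol or metaproterenol response for full effect.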
Potency is read from the fitted curve at half-maximal effect.

Structure (SMILES) | activation [%] | Potency
S=C(N/N=C/c1ccco1)NC1CC2CCC1C2 (stereo not drawn) | -2.42 | 
CC(=O)Oc1ccc2cc(-c3ccccc3)c(=O)oc2c1 | -2.83 | 
COc1ccc(CN2CCCC(C(=O)c3ccc(Cl)cc3)C2)cc1Cn1cccn1 (stereo not drawn) | 5.4 | 
CCNC(=S)NNc1nncc2ccccc12 | -2.03 | 
COc1ccc(/C=N/OC/C(O)=C(\C#N)c2nc3ccccc3[nH]2)cc1OC | -2.21 | 
O=C(/C=C/c1ccc(Cl)cc1)NC(=S)Nc1ccccc1C(=O)O | 0.6 | 
O=C(Oc1c(Cl)cc(Cl)c2cccnc12)c1cccs1 | -2.15 | 
CCN(C(=O)Cn1c(Cl)nc2c1c(=O)n(C)c(=O)n2C)C1CCCCC1 | -1.79 | 
O=S1(=O)Nc2c(ccc3cccnc23)-c2ccccc21 | -3.15 | 
Cc1cc(C)n(-c2nc(NC(C)C)nc(NC(C)C)n2)n1 | -3.01 | 
COc1ccc(C2CC(c3ccccc3)=NN2C(=O)COC(=O)c2cccc(N)c2)cc1 (stereo not drawn) | 7.98 | 
CC(=O)c1ccc(N2CCN(C(=O)C3CCCN(S(=O)(=O)c4c(C)[nH]c(=O)[nH]c4=O)C3)CC2)cc1 (stereo not drawn) | -4.9 | 
CNC(=S)N/N=C/c1c(C)cccc1Cl | -3.5 | 
CCCCOc1ccc(C(O)(CCC)CCN2CCOCC2)cc1 (stereo not drawn) | -1.83 | 
Cc1oc(-c2ccccc2Cl)nc1CN1CCCCC1c1cccnc1 (stereo not drawn) | -3.35 | 
Clc1ccc(OCc2nc(-c3ccccn3)n[nH]2)cc1 | -1.51 | 
O=c1[nH]c2c(cnn2-c2ccc(Cl)cc2)c(=O)n1-c1cccc(Cl)c1 | -4.33 | 
CCN(CC)CCCNC(=O)CCC(=O)NNc1nc2ccccc2c2nc(C)nn12 | -1.51 | 
CS(=O)(=O)Nc1ccc(-c2cn3cccnc3n2)cc1 | -3.46 | 
COc1ccc(C2=NN(C(=O)/C=C/c3ccccc3)C(c3ccccc3)C2)c(OC(C)=O)c1 (stereo not drawn) | 1.88 | 
FC(F)(F)c1cc(Nc2ccccc2)nc(-c2ccccn2)n1 | -0.114 | 
O=C(NCCOc1cccnc1)C1CCC(=O)N(Cc2ccccc2F)C1 (stereo not drawn) | -3.24 | 
O=C(Nc1cnccn1)c1ccc(Cl)cc1 | -1.39 | 

Structure (SMILES) | activation [%] | Potency
COCCNC(=S)N/N=C(\C)c1ccc(Cl)c(Cl)c1 | -1.6 | 
Cc1noc(/C=C/c2ccco2)c1S(=O)(=O)N1CCC(C(=O)N2CCc3ccccc3C2)CC1 | -3.07 | 
CN1CCN(C(c2cccnc2)c2ccc3cccnc3c2O)CC1 (stereo not drawn) | -0.879 | 
Cc1cc(/C=N/NC(N)=S)c(C)n1-c1ccc(Br)cc1 | -2.46 | 
CCN(CC)C(=O)[C@H]1C[C@H](CC(=O)NCc2cccc(C(F)(F)F)c2)C(=O)N2CCc3c([nH]c4cc(-c5ccco5)ccc34)[C@]12C | 0.311 | 
CCOc1ccc(/C=N/NC(=O)Cc2csc(Nc3cccc(C(F)(F)F)c3)n2)c(OCC)c1 | 4.88 | 
CCOC(=O)c1c(C)[nH]c(N=Nc2ccc(C)cc2C)c1C | -10.2 | 
FC(F)(F)c1cnc(N2CCSCC2)c(Cl)c1 | -6.12 | 
CNC(=S)N/N=C(\C)c1ccccc1 | -1.21 | 
CCCCC(=O)/C=C/n1c(=S)oc2ccccc21 | -2.45 | 
CCN(CC)CCC(=O)N1c2ccccc2Sc2ccc(NC(=O)OC)cc21 | -1.25 | 
CCOc1cccc(N)c1 | -1.3 | 
Cn1cccc1C(=O)NC(=O)CSc1cccc[n+]1[O-] | -3.1 | 
Cc1cc(-c2n[nH]c(=S)n2/N=C/C(Cl)=C/c2ccccc2)n[nH]1 | -3.11 | 
COc1cc(-c2nc(-c3ccccc3)c(-c3cc([N+](=O)[O-])ccc3C)[nH]2)cc(OC)c1OC | -0.686 | 
O=C(CN1CCN(Cc2ccccc2)CC1)c1ccc(Br)cc1 | -2.66 | 
CC(=O)c1sc(Nc2nc3ccc(F)cc3s2)nc1C | -2.59 | 
CCC(NC(C)C)C(O)c1ccc(O)c(O)c1 (stereo not drawn) |  | 2.06 µM (active)
O=c1ccc(S(=O)(=O)N2CCCC2)c[nH]1 | -1.52 | 
CN(Cc1ccccc1)C(=O)CN1C(=O)c2ccccc2C1=O | -3.09 | 
CC(c1ccccc1)n1c(-c2ccc(C(C)(C)C)cc2)n[nH]c1=S (stereo not drawn) | -2.9 | 
CC1S/C(=N/N=C2CCCCC2)NC1=O (stereo not drawn) | -1.28 | 
CCOC(=O)C1=C(C)N(c2ccc(OC)cc2)C(=O)/C1=C\c1ccc(O)c(OCC)c1 | 6.03 | 

Structure (SMILES) | activation [%] | Potency
CNc1cc(C)nc(-n2nc(C)cc2C)n1 | 0.533 | 
CCOC(=O)c1sc(NC(=O)CSc2nnc(C(C)C)n2C)nc1C | -3.85 | 
CCOC(=O)C1=C(C)N=c2s/c(=C3/C(=O)Nc4ccccc43)c(=O)n2C1c1ccc(C)cc1 (stereo not drawn) | -2.56 | 
S=c1nc2ccccc2c2nc(-c3ccccc3)[nH]n12 | -2.79 | 
N#CC[C@H](Cc1ccccc1)N1CC[C@@H](O)CCC1=O | -0.52 | 
Cc1c(C(=O)OC2CCC(C)CC2)[nH]c2c1C(=O)CCC2 (stereo not drawn) | -0.463 | 
COC(=O)N1C(=O)[C@@](c2ccc(OC)cc2)(C(C)C)N1C(=O)OC | -0.416 | 
COc1ccc(OCCCC(=O)Nc2nc(-c3ccccn3)cs2)cc1 | 9.17 | 
O=[N+]([O-])c1ccc(OCC(O)CN(C2CCCCC2)C2CCCCC2)cc1 (stereo not drawn) | -0.892 | 
O=[N+]([O-])c1ccc(/C=C2\CCC(C3=CCCC3)=C2N2CCOCC2)cc1 | -1.92 | 
COc1cc(CN2CCCCC2C(=O)Nc2ccc(Oc3ccccc3)nc2)ccc1O (stereo not drawn) | 6.3 | 
CCC(Sc1nc2ccsc2c(=O)n1-c1ccc(Cl)c(C)c1)C(=O)NCc1ccco1 (stereo not drawn) | -1.32 | 
Cc1ccc(C2(C)NC(=O)N(CC(=O)c3ccc4c(c3)OCCO4)C2=O)cc1 (stereo not drawn) | 4.6 | 
O=C(N/N=C/C(Br)=C/c1ccccc1)c1cnccn1 | 3.91 | 
COc1ccc(OC)c(CNC(=O)CCCc2cn(C)c3ccccc23)c1 | -4.25 | 
Cc1nnc(NC(=O)c2ccc3ccccc3c2)o1 | -1.26 | 
CN(C)NC(=S)Nc1ccc(Cl)cc1 | -4.31 | 
O=C(CSc1cccc[n+]1[O-])c1cc2ccccc2o1 | -1.76 | 
CC(=O)Nc1nonc1NC(=O)CSc1nc2ccccc2o1 | -7.81 | 
C=CCNC(=S)N/N=C/c1ccc(-c2cc(Cl)ccc2Cl)o1 | -2.16 | 
CCCCc1nnc(NC(=O)c2ccccc2OCc2c(C)noc2C)s1 | -1.03 | 
Oc1c(CNc2ccccc2)cc(COCc2ccccc2)c2cccnc12 | -5.03 | 
COC(=O)c1cc(Br)c(=O)n(CCc2ccc(O)cc2)c1 | -1.68 | 

Structure (SMILES) | activation [%] | Potency
CCc1ccc(CNc2ccc(O)cc2)cc1 | -3.25 | 
Cc1cccc(N=C2NC(=O)/C(=C/c3cccs3)S2)c1 | -0.803 | 
C/C(CCC1CC(C)(C)OC1=O)=N\NC(N)=S (stereo not drawn) | -4.39 | 
CCCC(=O)NC(c1ccccc1OC)c1ccc2cccnc2c1O (stereo not drawn) | -3.63 | 
Cc1cccc(-n2ncc3c(Nc4c(C)n(C)n(-c5ccccc5)c4=O)ncnc32)c1 | -4.29 | 
CCCCOc1ccc(NC(=O)CSc2cccc3cccnc23)cc1 | -0.82 | 
CC(C)NS(=O)(=O)c1ccc(NC(=O)C(C)Oc2ccc(C(=O)c3ccccc3)cc2)cc1 (stereo not drawn) | 0.57 | 
COc1ccc(N/C=C/C(=O)C(F)(F)F)cc1 | -0.916 | 
Cc1cccc(NC(=S)N=Nc2c(O)n(CN3CCOCC3)c3ccccc23)c1C | -2.46 | 
COc1ccccc1NC(=S)N/N=C1\CC(C)(C)Oc2ccc(O)cc21 | -1.77 | 
Clc1cccc(Cl)c1C1Nc2cccc3cccc(c23)N1 | -3.31 | 
Cc1cc(=O)n2cccc(O)c2n1 | -5.71 | 
Cc1ccc2nc(N3C(=O)CNC3=S)sc2c1 | -2.5 | 
Cc1ccc(CN2CCSCC2)c(C)c1 | -2.68 | 
C/C(CS(=O)(=O)c1ccc(Cl)c(Cl)c1)=N/NC(N)=S | -1.93 | 
COc1ccc(CNc2nc(SCC(=O)NCc3ccco3)nc3ccccc23)cc1 | -0.667 | 
CCNC(=S)N/N=C/c1cccs1 | -3.28 | 
CCCCCC1CCC(c2n[nH]c(=S)n2C)CC1 (stereo not drawn) | -5.76 | 
CCOC(=O)c1cccc(NC(=O)c2cncc(Br)c2)c1 | -2 | 
Cc1ccc(S(=O)(=O)N(CC(=O)N/N=C/c2ccco2)c2cc(Cl)cc(Cl)c2)cc1 | 0.42 | 
Cc1ccc(C2C3=C(CC(C)(C)CC3=O)NC3=C2C(=O)c2ccccc23)cc1 (stereo not drawn) | 0.4 | 
CN=C(c1ccc(C)cc1)n1c(=S)nc(-c2ccc(C)cc2)n(C)c1=S | -2.89 | 
CC(=O)N(c1ccccc1)C(C)c1nc(C#N)c(C#N)nc1C (stereo not drawn) | -1.35 | 

Structure (SMILES) | activation [%] | Potency
Cc1nc(C)c(CC(=O)N/N=C/c2ccc(O)cc2)c(=O)[nH]1 | -2.66 | 
CCOC(=O)C(Sc1cc(-c2ccccc2)nc2ncnn12)C(C)=O (stereo not drawn) | -1.39 | 
NC(=S)n1[nH]c(-c2ccc([N+](=O)[O-])cc2)c(N=Nc2cccc([N+](=O)[O-])c2)c1=O | -5.18 | 
COc1ccccc1-n1c2nc3ccccc3nc2c2c(=O)n(-c3cc(C)cc(C)c3)cnc21 | -3.64 | 
COc1ccc(NC(=O)c2cc3c(-c4ccc(OC)c(OC)c4)nn(C)c3s2)cc1OC | -0.0302 | 
C=C(C)c1cccc(C(C)(C)NC(=O)NC(c2ccccc2)c2ccc(OC)cc2)c1 (stereo not drawn) | 8.73 | 
COc1ccc(C(=O)C2CCCN(Cc3cnc(N4CCCC4)s3)C2)cc1OC (stereo not drawn) | -2.07 | 
CCOC(=O)n1c(=O)oc2cc(S(=O)(=O)N3CCCCC3)ccc21 | -4.09 | 
COc1cccc(NC(=S)N/N=C2\CC(C)(C)Oc3ccc(O)cc32)c1 | -2.24 | 
COc1ccc(N(C(=O)CCl)C(C)(C(=O)Nc2c(C)cccc2C)c2ccccn2)cc1 (stereo not drawn) | 0.0836 | 
CCN1C(=O)C(CC(=O)Nc2ccc(OC)cc2)N(CCN2CCOCC2)C1=S (stereo not drawn) | -0.784 | 
Cc1nc2ccc(NC(=O)CS(=O)(=O)c3ccccc3)cc2s1 | -1.85 | 
Fc1ccccc1NC(=S)Nn1cnnc1 | -2.95 | 
O=C(c1cccs1)N1N=C(c2ccccc2)CC1c1ccc(O)cc1 (stereo not drawn) | 6.49 | 
CCOc1ccc(N(CC(=O)Nc2cccnc2)S(=O)(=O)c2ccc(C)cc2)cc1 | -4 | 
CNc1sc(C(=O)c2ccccc2F)c(N)c1-c1nc2ccccc2s1 | -1.71 | 
CC1=NN(C(N)=S)C(=O)C1N=Nc1ccc([N+](=O)[O-])cc1 (stereo not drawn) | -2.82 | 
CCC1(C)Cc2ccccc2C(=S)N1 (stereo not drawn) | -3.36 | 
Cc1ccc2c(c1)C(=O)N1[C@H]3c4ccccc4OC[C@@H]3[C@H](c3ccccc3)[C@]1(C)C(=O)N2 | 1.92 | 
CCOC(=O)N1CCN(Cc2c(F)cccc2F)CC1 | -2.4 | 
O=c1[nH]c(CSc2ccccn2)nc2c1cnn2-c1ccccc1 | -0.631 | 
